# Measured values reported in the supplement of paper PMC4466140.
# Legend:
# Assay in all cases: SPOT peptide array binding signal intensity (averaged, normalized) (arbitrary units (background-subtracted, floor 0; scale differs between SH3 domains)); higher = stronger binding of the SH3 domain to the peptide
# AgAbp1 = biological target: AgAbp1
# Outline: (§1)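 GST-fused SH3 domains, from four yeast species, were produced in E. coli BL21(DE3) and captured on glutathione Sepharose. Membranes of cellulose carrying synthetic 15-mer peptides, in which cysteines had been replaced by serines, were exposed to each domain at 10 μg/ml overnight at 4°C in TBS-based blocking buffer. After anti-GST antibody, an HRP anti-mouse secondary and luminol, spots were imaged and quantified using Genespotter. Binding signal is normalized and background-subtracted spot intensity, averaged over replicates, in arbitrary units that differ between domains.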
# AgBbc1 = biological target: AgBbc1
# Outline: as §1
# AgBem1-D1 = biological target: AgBem1-D1
# Outline: as §1
# AgBzz1-D1 = biological target: AgBzz1-D1
# Outline: as §1
# AgBzz1-D2 = biological target: AgBzz1-D2
# Outline: as §1
# AgCyk3 = biological target: AgCyk3
# Outline: as §1
# AgFus1 = biological target: AgFus1
# Outline: as §1
# AgHof1 = biological target: AgHof1
# Outline: as §1
# AgHse1 = biological target: AgHse1
# Outline: as §1
# AgLsb1 = biological target: AgLsb1
# Outline: as §1
# AgLsb4 = biological target: AgLsb4
# Outline: as §1
# AgMyo5 = biological target: AgMyo5
# Outline: as §1
# AgNbp2 = biological target: AgNbp2
# Outline: as §1
# AgRvs167 = biological target: AgRvs167
# Outline: as §1
# AgSho1 = biological target: AgSho1
# Outline: as §1
# AgSla1-D1-D2 = biological target: AgSla1-D1-D2
# Outline: as §1
# AgSla1-D3 = biological target: AgSla1-D3
# Outline: as §1
# CaAbp1-D1 = biological target: CaAbp1-D1
# Outline: as §1
# CaAbp1-D2 = biological target: CaAbp1-D2
# Outline: as §1
# CaBbc1 = biological target: CaBbc1
# Outline: as §1
# CaBem1-D1 = biological target: CaBem1-D1
# Outline: as §1
# CaBzz1-D1 = biological target: CaBzz1-D1
# Outline: as §1
# CaBzz1-D2 = biological target: CaBzz1-D2
# Outline: as §1
# CaCyk3 = biological target: CaCyk3
# Outline: as §1
# CaFus1 = biological target: CaFus1
# Outline: as §1
# CaHof1 = biological target: CaHof1
# Outline: as §1
# CaHse1 = biological target: CaHse1
# Outline: as §1
# CaLsb1 = biological target: CaLsb1
# Outline: as §1
# CaLsb4 = biological target: CaLsb4
# Outline: as §1
# CaMyo5 = biological target: CaMyo5
# Outline: as §1
# CaNbp2 = biological target: CaNbp2
# Outline: as §1
# CaRvs167 = biological target: CaRvs167
# Outline: as §1
# CaRvs167-3 = biological target: CaRvs167-3
# Outline: as §1
# CaSho1 = biological target: CaSho1
# Outline: as §1
# CaSla1-D1-D2 = biological target: CaSla1-D1-D2
# Outline: as §1
# CaSla1-D3 = biological target: CaSla1-D3
# Outline: as §1
# ScAbp1 = biological target: ScAbp1
# Outline: as §1
# ScBbc1 = biological target: ScBbc1
# Outline: as §1
# ScBem1-D1 = biological target: ScBem1-D1
# Outline: as §1
# ScBzz1-D1 = biological target: ScBzz1-D1
# Outline: as §1
# ScBzz1-D2 = biological target: ScBzz1-D2
# Outline: as §1
# ScCyk3 = biological target: ScCyk3
# Outline: as §1
# ScFus1 = biological target: ScFus1
# Outline: as §1
# ScHof1 = biological target: ScHof1
# Outline: as §1
# ScHse1 = biological target: ScHse1
# Outline: as §1
# ScLsb1 = biological target: ScLsb1
# Outline: as §1
# ScLsb2 = biological target: ScLsb2
# Outline: as §1
# ScLsb3 = biological target: ScLsb3
# Outline: as §1
# ScLsb4 = biological target: ScLsb4
# Outline: as §1
# ScMyo3 = biological target: ScMyo3
# Outline: as §1
# ScMyo5 = biological target: ScMyo5
# Outline: as §1
# ScNbp2 = biological target: ScNbp2
# Outline: as §1
# ScPex13 = biological target: ScPex13
# Outline: as §1
# ScRvs167 = biological target: ScRvs167
# Outline: as §1
# ScSho1 = biological target: ScSho1
# Outline: as §1
# ScSla1-D1-D2 = biological target: ScSla1-D1-D2
# Outline: as §1
# ScSla1-D3 = biological target: ScSla1-D3
# Outline: as §1
# SpAbp1-D1 = biological target: SpAbp1-D1
# Outline: as §1
# SpBbc1 = biological target: SpBbc1
# Outline: as §1
# SpBzz1-D1 = biological target: SpBzz1-D1
# Outline: as §1
# SpBzz1-D2 = biological target: SpBzz1-D2
# Outline: as §1
# SpCyk3 = biological target: SpCyk3
# Outline: as §1
# SpHof1 = biological target: SpHof1
# Outline: as §1
# SpHof1-2 = biological target: SpHof1-2
# Outline: as §1
# SpHof1-3 = biological target: SpHof1-3
# Outline: as §1
# SpHse1 = biological target: SpHse1
# Outline: as §1
# SpLsb1 = biological target: SpLsb1
# Outline: as §1
# SpLsb4 = biological target: SpLsb4
# Outline: as §1
# SpMyo1 = biological target: SpMyo1
# Outline: as §1
# SpNbp2 = biological target: SpNbp2
# Outline: as §1
# SpPex13 = biological target: SpPex13
# Outline: as §1
# SpRvs167 = biological target: SpRvs167
# Outline: as §1
# SpSla1-D1-D2 = biological target: SpSla1-D1-D2
# Outline: as §1
# SpSla1-D3 = biological target: SpSla1-D3
# Outline: as §1
binder,measurement,setting,value
FIRKRAPTPPAPSRS,SPOT peptide array binding signal intensity,AgAbp1,948
same,SPOT peptide array binding signal intensity,AgBbc1,334
same,SPOT peptide array binding signal intensity,AgBem1-D1,340
same,SPOT peptide array binding signal intensity,AgBzz1-D1,224
same,SPOT peptide array binding signal intensity,AgBzz1-D2,120
same,SPOT peptide array binding signal intensity,AgCyk3,1
same,SPOT peptide array binding signal intensity,AgFus1,203
same,SPOT peptide array binding signal intensity,AgHof1,65.2
same,SPOT peptide array binding signal intensity,AgHse1,312
same,SPOT peptide array binding signal intensity,AgLsb1,1090
same,SPOT peptide array binding signal intensity,AgLsb4,60
same,SPOT peptide array binding signal intensity,AgMyo5,1.75
same,SPOT peptide array binding signal intensity,AgNbp2,1060
same,SPOT peptide array binding signal intensity,AgRvs167,5.67
same,SPOT peptide array binding signal intensity,AgSho1,14
same,SPOT peptide array binding signal intensity,AgSla1-D1-D2,196
same,SPOT peptide array binding signal intensity,AgSla1-D3,23.2
same,SPOT peptide array binding signal intensity,CaAbp1-D1,2450
same,SPOT peptide array binding signal intensity,CaAbp1-D2,734
same,SPOT peptide array binding signal intensity,CaBbc1,641
same,SPOT peptide array binding signal intensity,CaBem1-D1,813
same,SPOT peptide array binding signal intensity,CaBzz1-D1,1840
same,SPOT peptide array binding signal intensity,CaBzz1-D2,4040
same,SPOT peptide array binding signal intensity,CaCyk3,19.5
same,SPOT peptide array binding signal intensity,CaFus1,334
same,SPOT peptide array binding signal intensity,CaHof1,0.5
same,SPOT peptide array binding signal intensity,CaHse1,10.8
same,SPOT peptide array binding signal intensity,CaLsb1,167
same,SPOT peptide array binding signal intensity,CaLsb4,198
same,SPOT peptide array binding signal intensity,CaMyo5,12.8
same,SPOT peptide array binding signal intensity,CaNbp2,415
same,SPOT peptide array binding signal intensity,CaRvs167,38.7
same,SPOT peptide array binding signal intensity,CaRvs167-3,40.8
same,SPOT peptide array binding signal intensity,CaSho1,158
same,SPOT peptide array binding signal intensity,CaSla1-D1-D2,1780
same,SPOT peptide array binding signal intensity,CaSla1-D3,7.75
same,SPOT peptide array binding signal intensity,ScAbp1,256
same,SPOT peptide array binding signal intensity,ScBbc1,99
same,SPOT peptide array binding signal intensity,ScBem1-D1,27.5
same,SPOT peptide array binding signal intensity,ScBzz1-D1,160
same,SPOT peptide array binding signal intensity,ScBzz1-D2,53
same,SPOT peptide array binding signal intensity,ScCyk3,46
same,SPOT peptide array binding signal intensity,ScFus1,84.5
same,SPOT peptide array binding signal intensity,ScHof1,5.25
same,SPOT peptide array binding signal intensity,ScHse1,922
same,SPOT peptide array binding signal intensity,ScLsb1,224
same,SPOT peptide array binding signal intensity,ScLsb2,313
same,SPOT peptide array binding signal intensity,ScLsb3,432
same,SPOT peptide array binding signal intensity,ScLsb4,26
same,SPOT peptide array binding signal intensity,ScMyo3,22
same,SPOT peptide array binding signal intensity,ScMyo5,20.8
same,SPOT peptide array binding signal intensity,ScNbp2,2260
same,SPOT peptide array binding signal intensity,ScPex13,156
same,SPOT peptide array binding signal intensity,ScRvs167,613
same,SPOT peptide array binding signal intensity,ScSho1,866
same,SPOT peptide array binding signal intensity,ScSla1-D1-D2,2370
same,SPOT peptide array binding signal intensity,ScSla1-D3,29.8
same,SPOT peptide array binding signal intensity,SpAbp1-D1,342
same,SPOT peptide array binding signal intensity,SpBbc1,6.5
same,SPOT peptide array binding signal intensity,SpBzz1-D1,770
same,SPOT peptide array binding signal intensity,SpBzz1-D2,200
same,SPOT peptide array binding signal intensity,SpCyk3,2
same,SPOT peptide array binding signal intensity,SpHof1,116
same,SPOT peptide array binding signal intensity,SpHof1-2,10.5
same,SPOT peptide array binding signal intensity,SpHof1-3,567
same,SPOT peptide array binding signal intensity,SpHse1,377
same,SPOT peptide array binding signal intensity,SpLsb1,556
same,SPOT peptide array binding signal intensity,SpLsb4,1130
same,SPOT peptide array binding signal intensity,SpMyo1,24.5
same,SPOT peptide array binding signal intensity,SpNbp2,75
same,SPOT peptide array binding signal intensity,SpPex13,33
same,SPOT peptide array binding signal intensity,SpRvs167,293
same,SPOT peptide array binding signal intensity,SpSla1-D1-D2,19
same,SPOT peptide array binding signal intensity,SpSla1-D3,4
NSMRPPLLIPAATTK,SPOT peptide array binding signal intensity,SpBzz1-D2,53.8
same,SPOT peptide array binding signal intensity,SpCyk3,3
same,SPOT peptide array binding signal intensity,SpHof1,36
same,SPOT peptide array binding signal intensity,SpHof1-2,31.8
same,SPOT peptide array binding signal intensity,SpHof1-3,41
same,SPOT peptide array binding signal intensity,SpHse1,444
same,SPOT peptide array binding signal intensity,SpLsb1,34.2
same,SPOT peptide array binding signal intensity,SpLsb4,761
same,SPOT peptide array binding signal intensity,SpMyo1,56.2
same,SPOT peptide array binding signal intensity,SpNbp2,116
same,SPOT peptide array binding signal intensity,SpPex13,37
same,SPOT peptide array binding signal intensity,SpRvs167,68.2
same,SPOT peptide array binding signal intensity,SpSla1-D1-D2,≤ 0
same,SPOT peptide array binding signal intensity,SpSla1-D3,200
